Data as given in PubChem BioAssay (Tox21).
Records with an inconclusive call do not appear. Calls of active or inactive are those of the source. Calls follow the shape of the dose curve; as a rule, active = well fitted activation curve with a large enough effect in the signal ratio in the repeat runs (not every such curve was filed as active); inconclusive = weak or mixed curves; inactive = flat fitted curve, though single readings scatter; the % refers to the signal ratio.
% is scaled to controls: 0 for no effect and ±100 for the full control effect.

Test: qHTS assay to identify small molecule agonists of the hypoxia (HIF-1) signaling pathway (AID 1224846)
Conditions: HRE-bla ME-180 cells, beta-lactamase ratio, 17 h; series mostly up to 76.8 µM
Excerpt: U.S. Tox21 Program National Center for Advancing Translational Sciences [NCATS] NIH Chemical Genomics Center [NCGC] U.S. Environmental Protection Agency [EPA] National Institutes of Environmental Health Sciences [NIEHS] National Toxicology Program [NTP] U.S. Food and Drug Administration [FDA] Tox21 Assay Overview: Hypoxia-inducible factor-1 (HIF-1) is the major hypoxia-regulated transcription factor that controls cellular responses to low oxygen concentration. HIF-1 is composed of two subunits: hypoxia responsive HIF-1-alpha and constitutively expressed HIF-1-beta, which is also known as aryl hydrocarbon receptor nuclear translocator. During hypoxic conditions, HIF-1-alpha heterodimerizes with HIF-1-beta and translocates into the nucleus where the HIF-1 complex binds to the hypoxia-response element (HRE) and activates expression of target genes such as VEGF (vascular endothelial growth factor). The HIF-1 pathway is essential to normal growth and development, and is involved in the pathophysiology of cancer, inflammation, and ischemia. Using a beta-lactamase reporter-gene under control of the hypoxia response element, a cell-based assay [CellSensor(TM) HRE-bla ME-180 from Life Technologies, Carlsbad, CA] was used to measure hypoxia-induced signaling. Tox21 10K library compounds were measured for their ability to induce the reporter gene activity.
Tox21 Assay Protocol Summary: HRE-bla ME-180 cells were dispensed at 2,000 cells per well in 6 uL of assay medium containing 0.5% dialyzed FBS into black wall/clear-bottom 1536-well plates using a Multidrop Combi (Thermo Scientific, Waltham, MA) dispenser. After the assay plates were incubated at 37C and 5% CO2 for 5 hrs, 23 nL of compounds dissolved in DMSO, positive controls or DMSO only was transferred to each well of the assay plate using a Pintool station (Kalypsys, San Diego, CA). The assay plates were incubated at 37C and 5% CO2 for 17 hrs. One uL of LiveBLAzerTM B/G FRET substrate (CCF4-AM) (Life Technologies) was added to each well using a Flying Reagent Dispenser (Aurora Discovery, San Diego, CA).
With `CCC1(CC)C(=O)NC(=O)NC1=O` the outcome was “inactive”.
With `C=C(Cl)Cl` the outcome was “inactive”.
For `CCOC(C(=O)OCCN(C)C)(c1ccccc1)c1ccccc1`, the outcome was “inactive”.
With `OCCSSCCO` the outcome was “inactive”.
In the case of `Cc1ccccc1`, the outcome is reported as “inactive”.
For `CN1CC[C@]23c4c5ccc(O)c4O[C@H]2[C@@H](O)CC[C@H]3[C@H]1C5`, the outcome was “inactive”.
For `O=C(O)C(F)(F)C(F)(F)C(F)(F)C(F)(F)C(F)(F)C(F)(F)C(F)(F)C(F)(F)F`, the outcome was “inactive”.
For `O=C(N/N=C/c1ccc([N+](=O)[O-])o1)c1cc([N+](=O)[O-])cc([N+](=O)[O-])c1O`, the outcome was “inactive”.
With `COC1=CC(=O)O[C@@H](/C=C/c2ccc3c(c2)OCO3)C1` the outcome was “inactive”.
In the case of `Nc1c(Br)cc(Br)c2c1C(=O)c1ccccc1C2=O`, the activation is reported as 0.237% [at 15.8 µM] (inactive).
With `COC1CC(=C(c2cccs2)c2cccs2)C[N+](C)(C)C1` (stereo not given) the outcome was “inactive”.
For `CCCCC#N`, the outcome was “inactive”.
For `CCCCCCCCP(=O)(O)O`, the outcome was “inactive”.
For `CCC1(CCC(C)C)C(=O)NC(=O)NC1=O`, the outcome was “inactive”.
In the case of `Nc1ccccc1C(=O)OCCc1ccccc1`, the outcome is reported as “inactive”.
With `CC(C)(C)N(NC(=O)c1ccc(Cl)cc1)C(=O)c1ccccc1` the outcome was “inactive”.
In the case of `CC(C)(C)OOC(C)(C)CCC(C)(C)OOC(C)(C)C`, the outcome is reported as “inactive”.
In the case of `Cc1ccc(N)c(C)c1`, the outcome is reported as “inactive”.
With `OCC1CO1` (stereo not given) the outcome was “inactive”.
With `C[C@H]1[C@@H]2Cc3ccc(O)cc3[C@@]1(C)CCN2C` the outcome was “inactive”.
With `CCC(C)(C)O` the outcome was “inactive”.
In the case of `O=C(Cl)OCCOCCOC(=O)Cl`, the outcome is reported as “inactive”.
For `C[C@]12CC[C@H]3[C@@H](CCC4=CC(=O)CC[C@@H]43)[C@@H]1CC[C@@H]2OC(=O)CCc1ccccc1`, the outcome was “inactive”.
For `CN(C)N`, the outcome was “inactive”.
For `CCSCc1ccccc1OC(=O)NC`, the outcome was “inactive”.
In the case of `CC(C)(C#N)C(C)(C)C#N`, the outcome is reported as “inactive”.
With `Cc1nc(N(C)C)nc(OC(=O)N(C)C)c1C` the outcome was “inactive”.
For `C1CCNCC1`, the outcome was “inactive”.
In the case of `COP(=O)(OC)OC(Br)C(Cl)(Cl)Br` (stereo not given), the outcome is reported as “inactive”.
With `C[C@]12C=CC3=C4CCC(=O)C=C4CC[C@H]3[C@@H]1CC[C@@H]2O` the outcome was “inactive”.
In the case of `CCCCCCCCCCCCCCCl`, the outcome is reported as “inactive”.
For `Cc1nc2ccccc2c(=O)n1-c1ccccc1Cl`, the outcome was “inactive”.
For `CCCN(CCC)C(=O)Cc1c(-c2ccc(Cl)cc2)nc2ccc(Cl)cn12`, the outcome was “inactive”.
In the case of `COc1ccc(C(=O)c2c(C)n(CCN3CCOCC3)c3ccccc23)cc1`, the outcome is reported as “inactive”.
For `OCCCl`, the outcome was “inactive”.
For `C[N+]1(CCC(C(N)=O)(c2ccccc2)c2ccccc2)CCCCC1`, the outcome was “inactive”.
With `Nc1cc(Cl)cc(C(=O)O)c1Cl` the outcome was “inactive”.
In the case of `Nc1ccc2c(c1)Cc1ccccc1-2`, the outcome is reported as “inactive”.
In the case of `CCNC(=O)NC(=O)/C(C#N)=N/OC`, the outcome is reported as “inactive”.
With `O=CC=O` the outcome was “inactive”.
